Bioassay records (PubChem BioAssay)
Rows were chosen to be rich in hits. Some 3.3% of all compounds tested hit in one or more screens of this group.
AmpC no deterg – inhibitors of E. coli AmpC beta-lactamase without detergent; AmpC nitrocefin hydrolysis, absorbance 480 nm, 0.0001% Triton; Potency, µM (titrated, usually from 57.1 µM), usual class: inhibitors; 0.52% of 330,000 active; also: nearly all actives have a fitted effect of over 20% in size
Target sequence (P00811 whole entry, looked up): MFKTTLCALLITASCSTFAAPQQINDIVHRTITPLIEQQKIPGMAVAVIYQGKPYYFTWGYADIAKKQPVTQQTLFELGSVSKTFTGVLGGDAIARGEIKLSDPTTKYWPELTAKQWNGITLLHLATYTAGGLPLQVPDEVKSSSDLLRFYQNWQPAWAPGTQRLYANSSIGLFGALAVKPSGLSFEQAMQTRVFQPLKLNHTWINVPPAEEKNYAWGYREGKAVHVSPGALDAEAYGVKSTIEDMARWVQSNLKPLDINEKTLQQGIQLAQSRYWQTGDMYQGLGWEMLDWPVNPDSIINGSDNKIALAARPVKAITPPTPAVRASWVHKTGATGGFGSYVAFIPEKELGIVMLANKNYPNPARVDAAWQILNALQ
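AmpC (5.3 nM in the dispensed reagent) in 20 mM phosphate pH 7.0 with 0.01% (detergent screen) or 0.0001% Triton X-100 was preincubated with compounds for 15 min at room temperature. Nitrocefin was then added from an 800 uM solution, and hydrolysis was followed at 480 nm.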
Sm TGR inh – blocks Schistosoma mansoni thioredoxin glutathione reductase; AID 485364; 3% of 360,000 active; Potency, µM (top dose mostly 114 µM), usual class: inhibitors; Q962Y6; purified TGR, DTNB reduction, TNB absorbance 405 nm; also: nearly all actives have a fitted effect of over 60% in size
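First, TGR (20 nM dispensed) and NADPH were mixed with compound. Second, a 15 min room-temperature incubation followed. Third, further NADPH and then DTNB were added to start the reaction. Finally, TNB absorbance was monitored kinetically.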
AmpC inh detg – AmpC beta-lactamase inhibition with detergent present. P00811. AmpC hydrolysis of nitrocefin, absorbance 480 nm, 0.01% Triton. Potency, µM (series often up to 114 µM), usual class: inhibitors. 0.041% of 370,000 active. AID 485294; also: nearly all actives have a fitted effect of over 25% in size
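20 mM phosphate pH 7.0 + 0.01% (detergent screen) or 0.0001% Triton X-100; 5.3 nM AmpC reagent; cpd preinc 15 min RT; nitrocefin (800 uM stock) to start; A480 q20 s × 4 min; Activity was normalised to no-enzyme and no-compound control wells.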
Each line names hits and unclear results; the compound was inactive in the other large screens. Calls follow the shape of the dose curve; as a rule, active = well fitted curve in the direction sought with a large enough effect; inconclusive = small, poorly fitted or top-dose-only effect, or another doubt; inactive = no such curve, though single readings can be large; an effect the other way counts as inactive or inconclusive.

c1cncc(-c2csc(-c3cccnc3)n2)c1	none
N#Cc1ccccc1CCN1C(=O)c2ccccc2C1=O	none
COc1cccc(CNC(=O)CCC2CCCN(C(=O)c3ccoc3)C2)c1 (stereo not given)	none
O=C(COc1ccc(Cl)cc1)NCC(c1ccco1)S(=O)(=O)c1ccc(Cl)cc1 (stereo not given)	Sm TGR inh 28µM (no result: AmpC no deterg)
CCCCS(=O)(=O)c1oc(-c2ccc(F)cc2)nc1S(=O)(=O)c1ccccc1	none (no result: AmpC no deterg)
CN(C(=O)CCCN1CCCC1=O)C1CCCN(Cc2ccccc2F)C1 (stereo not given)	none
COc1cccc(CNC(=O)CCl)c1	Sm TGR inh inconclusive
Cc1ccc(CN(Cc2ccco2)C(=O)c2ccco2)cc1	none
Cc1c(O)nc(SC2CC(=O)N(c3ccccc3)C2=O)[nH]c1=O (stereo not given)	Sm TGR inh inconclusive (no result: AmpC no deterg)
Cc1ccc2nc(N/C(=N/S(=O)(=O)c3cccs3)c3ccccc3Cl)sc2c1	AmpC no deterg 12.6µM
O=C1C=CC(=O)N1Cc1ccccc1	Sm TGR inh inconclusive
Cc1sc2ccccc2[n+]1CC(=O)O	none
COCCNC(=O)C(c1ccc(C)cc1)N(C(=O)CCC(=O)Nc1ccccn1)C1CCCCC1 (stereo not given)	none
Cc1cccc(N=C2NC(=O)/C(=C/c3cccnc3)S2)c1	none
O=C(CCNc1ccc(F)cc1)c1cc2ccccc2o1	Sm TGR inh 0.32µM
O=C(N/C=C/c1ccco1)Nc1cccc(Cl)c1	Sm TGR inh 45µM
O=C(O)c1cccc(N/N=C/c2cccc3ccccc23)c1	none
CC(NC(=O)c1ccc(OC2CCN(C(=O)c3cccnc3)CC2)cc1)C1CC1 (stereo not given)	none
COCC(=O)O[C@]1(CCN(C)CCCc2nc3ccccc3[nH]2)CCc2cc(F)ccc2[C@@H]1C(C)C	none
Cc1ccc(S(=O)(=O)c2nc(-c3ccccc3Cl)oc2N(C)C)cc1	none
Cc1sc(NC(=O)CN2C(=O)NC3(CCCC3)C2=O)nc1-c1ccc(F)cc1	AmpC no deterg 25.1µM, AmpC inh detg inconclusive
Cn1c(=O)c(C(=O)CN2CCN(Cc3ccc4c(c3)OCO4)CC2)c(N)n(Cc2ccccc2)c1=O	none
CCC(NS(=O)(=O)c1ccc(OC)cc1)C(=O)NCCc1ccccc1 (stereo not given)	none
COc1cccc(CNC(=O)CCS(=O)(=O)c2cccc3nsnc23)c1	none
NC(=O)c1ccc(NC(=O)C2CCN(S(=O)(=O)Cc3ccccc3)CC2)cc1	none (no result: AmpC no deterg)
Cc1ccc(C)c(S(=O)(=O)Nc2ccc(O)c3ccccc23)c1	Sm TGR inh 22µM
Fc1ccc(Br)cc1C1C=C(c2ccc(Br)cc2)Nc2nnnn21 (stereo not given)	none (no result: AmpC no deterg)
O=C(Nc1ccccc1F)c1ccc(C(=O)c2ccccc2)cc1	none
C#Cc1ccc([C@H]2C=C(C(=O)O)O[C@@H](OCc3ccc(CO)cc3)C2)cc1	Sm TGR inh 35µM
Cc1ccc(SC2CC(=O)N(c3ccc4c(c3)OCCO4)C2=O)cc1 (stereo not given)	Sm TGR inh inconclusive
O=C(CNC(=O)c1ccccc1F)N/N=C\C=C\c1ccccc1	Sm TGR inh 22µM
O=C(N/N=C/c1sc(=O)n(Cc2ccc(Br)cc2)c1Cl)c1ccco1	Sm TGR inh 45µM
CN1CCc2c(sc(NC(=O)c3ccc(S(=O)(=O)N4CCCC4)cc3)c2C(N)=O)C1	Sm TGR inh 100µM
CCOC(=O)c1c(-c2ccc(C)o2)csc1NC(=O)CSc1nnnn1-c1ccccc1	AmpC no deterg 11.2µM, Sm TGR inh 5.62µM
N#Cc1c(N2CCCCC2)nc(N2CCCCC2)c2c1CCN(Cc1ccccc1)C2	none
Cn1c(=O)c2ccccc2n(CC(=O)NC2CCCC2)c1=O	AmpC inh detg inconclusive
CCOC(=O)c1nc2cc3n(c(CC(C)C)c-2c1C)CC(C)=C3C	Sm TGR inh 56.2µM, AmpC inh detg inconclusive
O=C(Nc1nnc(-c2ccco2)s1)C1CCN(S(=O)(=O)c2ccc(Cl)cc2)CC1	none
Cc1cc(Cl)ccc1OCCCC(=O)OCC(=O)Nc1cccc(S(N)(=O)=O)c1	none
COc1ccc(C(=O)CCN2CCCC(C)C2)cc1 (stereo not given)	Sm TGR inh 0.28µM
Cc1ccc(CN2CCNC(=O)C2CC(=O)N(C)C2CCCCC2)o1 (stereo not given)	Sm TGR inh inconclusive
Cc1oc2ccc(O)c(CN(C)C)c2c1C(=O)c1ccccc1	none
O=C1CCN(CCc2ccccc2)CCN1[C@H](CSc1ccccc1)c1ccccc1	none
O=C(CSc1nnc(Cc2ccccc2)o1)NCc1ccco1	Sm TGR inh 45µM, AmpC inh detg inconclusive
Cc1ccc2oc3c(c(=O)c2c1)C(c1ccccc1F)N(CCCN1CCOCC1)C3=O (stereo not given)	none (no result: AmpC no deterg)
COc1ccc(C(=O)NCCn2cc(SCC(=O)Nc3ccc(F)cc3)c3ccccc32)cc1	none (no result: AmpC no deterg)
CC(C)N1CCc2c(sc(NC(=O)c3ccco3)c2C(N)=O)C1	Sm TGR inh 50.1µM
O=C1CC(N2CCCc3ccccc32)C(=O)N1c1ccccc1Cl (stereo not given)	Sm TGR inh 20µM
CCc1noc(C)c1C(=O)N(CCOC)c1c(N)n(CC(C)C)c(=O)[nH]c1=O	none
CC(=O)N(Cc1c(C)nn(-c2ccccc2)c1Cl)c1ccc(Cl)cc1	none
